Records with an inconclusive call do not appear. Activity calls are given as the source filed them. How the source made its calls: active means hit-call score of the fitted dose curve at least 0.9, where 1 is the maximum; inconclusive means response in the unintended direction; inactive means score below 0.9.
What follows are compounds tested against Retinoic acid receptor RXR-alpha (Homo sapiens) (UniProt P19793) (assay: OT_NURR1_NURR1RXRa_1440: Odyssey Thera (OT) 24-hour HEK293T Protein Complementation Assay for Nurr1/retinoid X receptor (RXR) (AID 2283386)).
Description: OT_NURR1_NURR1RXRa_1440 is a cell-based assay that uses HEK293T, a human kidney cell line, with measurements taken at 24 hours after chemical dosing in a 384-well plate.OT_NURR1_NURR1RXRa_1440 is one of one assay component(s) measured or calculated from the OT_NURR1_NURR1RXRa_1440 assay. It is designed to make measurements of protein fragment complementation, a form of binding reporter, as detected with fluorescence intensity signals by Protein-fragment Complementation technology.Data from the assay component OT_NURR1_NURR1RXRa_1440 was analyzed into 1 assay endpoint. This assay endpoint, OT_NURR1_NURR1RXRa_1440, was analyzed in the positive analysis fitting direction relative to DMSO as the negative control and baseline of activity. Using a type of binding reporter, measures of receptor for gain-of-signal activity can be used to understand the binding at the pathway-level as they relate to the gene RXRA. Furthermore, this assay endpoint can be referred to as a primary readout, because the performed assay has only produced 1 assay endpoint. To generalize the intended target to other relatable targets, this assay endpoint is annotated to the nuclear receptor intended target family, where the subfamily is non-steroidal.
Protein-fragment complementation assay, or PCA, is a method for the identification and quantification of protein-protein interactions. In the PCA, the proteins of interest ("bait" and "prey") are each covalently linked to fragments of a third protein (e.g. DHFR, which acts as a "reporter"). Interaction between the bait and the prey proteins brings the fragments of the reporter protein in close proximity to allow them to form a functional reporter protein whose activity can be measured.

Retinoic acid receptor RXR-alpha (Homo sapiens), sequence (P19793 whole entry, looked up, the tested form may be a part): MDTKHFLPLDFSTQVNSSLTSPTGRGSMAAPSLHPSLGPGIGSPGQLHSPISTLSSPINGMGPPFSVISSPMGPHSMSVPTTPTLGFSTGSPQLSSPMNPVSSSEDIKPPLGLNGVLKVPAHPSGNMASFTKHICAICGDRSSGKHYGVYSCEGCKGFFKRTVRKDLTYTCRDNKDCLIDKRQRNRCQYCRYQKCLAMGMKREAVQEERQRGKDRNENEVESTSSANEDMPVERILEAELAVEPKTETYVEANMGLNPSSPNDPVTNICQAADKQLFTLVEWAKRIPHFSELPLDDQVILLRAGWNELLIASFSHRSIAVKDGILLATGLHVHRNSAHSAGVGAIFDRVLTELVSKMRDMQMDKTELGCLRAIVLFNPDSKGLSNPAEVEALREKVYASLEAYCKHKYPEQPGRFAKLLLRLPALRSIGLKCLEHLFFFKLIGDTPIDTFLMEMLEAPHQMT

| Compound | outcome | AC50 |
| --- | --- | --- |
| OC1CCCC1 | inactive | – |
| CO[Si](OC)(OC)c1ccccc1 | inactive | – |
| C1=Cc2ccccc2C1 | inactive | – |
| CCCCCCCCCCCCCOP(=O)(O)O | inactive | – |
| CCCCC/C=C\C/C=C\CCCCCCCC(=O)OC | – | 50 µM (active) |
| OC1CCCCCCCCCCC1 | inactive | – |
| CCN(CCC#N)c1ccc(N=Nc2c(Cl)cc([N+](=O)[O-])cc2Cl)cc1 | – | 50 µM (active) |
| CC1=CC[C@H]2C[C@@H]1C2(C)C | inactive | – |
| Cc1cc(C)c(C)cc1C | inactive | – |
| CNC(=S)NN | inactive | – |
| O=C(OCC1CCC2OC2C1)C1CCC2OC2C1 (stereo not given) | inactive | – |
| O=S1(=O)OC(c2ccc(O)cc2)(c2ccc(O)cc2)c2ccccc21 | inactive | – |
| NC(=O)c1ccccc1O | inactive | – |
| Cn1c([N+](=O)[O-])cnc1COC(N)=O | inactive | – |
| CC(C)c1ccc2cc(C(C)C)ccc2c1 | – | 97.6 µM (active) |
| O=C(C(Cl)Cl)N1CCOC12CCCCC2 | inactive | – |
| CCCCOCCOC(=O)COc1nc(Cl)c(Cl)cc1Cl | inactive | – |
| CN(C)c1ccc(C(=N)c2ccc(N(C)C)cc2)cc1 | – | 26.7 µM (active) |
| CN(C)c1ccc(N=Nc2ccccc2C(=O)O)cc1 | inactive | – |
| CC(C)(C)c1ccc(-c2ccc(C(C)(C)C)cc2)cc1 | – | 78.3 µM (active) |

| Compound | outcome | AC50 |
| --- | --- | --- |
| CC(C)(C)c1ccc(N)cc1 | inactive | – |
| Cc1cc(C)c(C(=O)O)c(C)c1 | inactive | – |
| C=C[Si](C)(C)O[Si](C)(C)C=C | inactive | – |
| CCOC(=O)CC | inactive | – |
| Cc1ccc(C(C)(C)C)cc1 | inactive | – |
| CCCCCCCOC(=O)CCC | inactive | – |
| CC(C)C1=CC2=CC[C@@H]3[C@](C)(CCC[C@@]3(C)C(=O)O)[C@H]2CC1 | inactive | – |
| Oc1ccc(Cl)cc1Cc1cc(Cl)ccc1O | – | 11.2 µM (active) |
| NC(CO)(CO)CO | inactive | – |
| O=S(=O)(O)c1ccccc1C=Cc1ccc(-c2ccc(C=Cc3ccccc3S(=O)(=O)O)cc2)cc1 | – | 66.8 µM (active) |
| c1ccc2c(c1)ccc1cc3c(ccc4ccccc43)cc12 | inactive | – |
| O=C1CCCC1 | inactive | – |
| CCCCCCCC/C=C\CCCCCCCC(=O)OCCO | – | 38.7 µM (active) |
| O=c1cc(-c2ccccc2)oc2ccccc12 | inactive | – |
| CCOC(=O)Cc1cccc2ccccc12 | inactive | – |
| CCCCC/C=C\CCC=O | inactive | – |
| CCCCCc1ccc(Cl)cc1 | inactive | – |
| CC=C1CC2C=CC1C2 (stereo not given) | inactive | – |
| O=C(O)CCCC[C@@H]1SC[C@@H]2NC(=O)N[C@@H]21 | inactive | – |
| CC(CC=O)CCCC(C)(C)O (stereo not given) | inactive | – |
